# Assay results taken from ChEMBL document CHEMBL3988442, “University of Dundee, Small-Polar-MMV Screening Library” (2021).
# Hit rate of the full screen: of about 69,000 compounds, about 950 (1.4%) showed an effect of 50% or more. For the sample, strong results were picked, then their nearest neighbours and some compounds at random.
# System: Mycobacterium tuberculosis
# Assay: Cornell M. t heat shock assay; further: in the data most compounds retested in dose-response had high values
# Format: functional, organism-based
# Parameters: dose or concentration left out as unconfirmed
row,Structure (SMILES),Percent Effect [%]
1,COCCN1C2(CCN(CC3CC3)C2)c2ccccc2S1(=O)=O.O=C(O)C(F)(F)F (centres undefined),3.018
2,COc1ccc(Oc2ncccc2NC(=O)N2CC[C@H](O)C2)cc1,-5.111
3,CC(c1cn2ccsc2n1)N1Cc2ncccc2C1=O (centres undefined),-27.43
4,CCCc1nc(NCCOC)c2c(n1)c(C)nn2CC,-17.61
5,CNS(=O)(=O)CCNc1cc(C)nc2cc(C)nn12,10.96
6,Cc1cnc(CN(C)C2CCN(Cc3nc4ccccc4n3C)C2)o1 (centres undefined),96.91
7,Cc1cccc(CN2CC[C@@H]3[C@@H]2CCN3C(=O)c2cc(C)on2)n1.O=C(O)C(F)(F)F,-16.64
8,CCn1ccnc1CN1CCCC1c1noc(C2CC2)n1 (centres undefined),-4.423
9,CNC(=O)[C@H]1C[C@@H]2CN(Cc3ccc(OC)cc3)C[C@H]1O2.O=C(O)C(F)(F)F,15.08
10,Cc1ccc(CN2CCC3(CCC(C(=O)N(C)C)O3)CC2)o1.O=C(O)C(F)(F)F (centres undefined),-7.412
11,COc1ccccc1CC(=O)N1CCCC(n2nc(C)nc2C)C1 (centres undefined),-10.87
12,Cc1nc(CN2C[C@@H]3CN(C(=O)C4CC4)C[C@@H]3C2=O)cs1.O=C(O)C(F)(F)F,-7.229
13,CC(C)N(C)Cc1cc(=O)n2c(n1)CN(S(=O)(=O)C1CC1)CCC2.O=C(O)C(F)(F)F,3.887
14,Cc1noc([C@@H]2CC[C@@H]3[C@@H](CCN3S(=O)(=O)c3cccnc3)O2)n1.O=C(O)C(F)(F)F,58.53
15,CC1CN(CC(=O)NCCc2ccccc2)CCN1c1nccs1 (centres undefined),-17
16,CCN1CCC(CC(=O)NCC(O)c2ccc3ccccc3c2)CC1 (centres undefined),13.11
17,Cc1csc(C(Cc2ccsc2)NC(=O)CN(C)Cc2cccnc2)n1.Cl (centres undefined),-9.769
18,Cc1cnc(CN(C)C2CCN(CC(=O)Nc3nccs3)C2)o1 (centres undefined),66.08
19,CC(=O)Nc1nc(C(=O)NC(C)c2ccc(F)cc2)cs1 (centres undefined),8.426
20,CCS(=O)(=O)N1CCN(CCOC)c2ncccc2C1,7.581
21,O=C(CN1CCCC1c1nc2cc(F)ccc2[nH]1)NCc1ccccn1 (centres undefined),-20.62
22,Cc1ccc(-c2nc(CNC(C)Cn3cccn3)cs2)o1 (centres undefined),55.14
23,O=C(Cn1c(=O)oc2ccccc21)NCC(O)c1ccc2c(c1)CCO2 (centres undefined),-3.535
24,c1ccc(N2CCCC2)c(NCc2ccncc2)c1,-19.28

row,Structure (SMILES),Percent Effect [%]
1,O=C(O)c1cc(-c2ccn(CC3CC3)n2)n2ccccc12,-0.3144
2,CCc1noc(CS(=O)(=O)Cc2nc(Cc3ccccc3)no2)n1,-8.996
3,Cc1nc(NC2CCCC2)c2c(n1)c(C)nn2C,15.85
4,Clc1ccc(C2(CNC3=NCCN3)CCCC2)cc1.I,20.92
5,Cc1noc(NC(=O)c2ccccc2)n1,75.22
6,COc1ccccc1C(C)N(C)Cc1nc2c(cnn2C)c(=O)[nH]1 (centres undefined),82.45
7,CC(=O)N1N=C(c2ccco2)OC1C(=O)N(C)CCc1ccccc1 (centres undefined),-2.033
8,N#Cc1nc(COc2ccc3c(c2)OCO3)oc1NC1CCCCC1,5.438
9,Cc1noc(NC(=O)c2ccc(C)c(F)c2)n1,105.5
10,CCOCC1CN(C(=O)c2cc(C)oc2C)Cc2c1cnn2C.O=C(O)C(F)(F)F (centres undefined),38.21
11,O=C(O)C(F)(F)F.O=C(O)C(F)(F)F.OCCN1CC2(CCN(CC3CC3)CC2)c2ccccc21,-22.04
12,Cc1cc(C(=O)N2CCc3nc(C4CCCCN4)ncc3C2)cs1.Cl (centres undefined),-19.38
13,O=C(O)C(F)(F)F.O=C(O)C(F)(F)F.O=C(O)CN1CCC(F)(F)C2(CCN(c3ccccn3)C2)C1 (centres undefined),-7.749
14,CCOCCCNc1ncc(-c2cccc(F)c2)c(-c2nccn2C)n1,8.299
15,CN(Cc1cccnc1)C1CC2(CCN(c3ccccn3)CC2)C1.O=C(O)C(F)(F)F.O=C(O)C(F)(F)F.O=C(O)C(F)(F)F,-2.81
16,Cc1cnn(CC2CCCCN2Cc2nccn2CC(F)(F)F)c1 (centres undefined),52.97
17,O=C(c1nc(COc2ccc3c(c2)OCO3)no1)N1CCCC1,24.96
18,Fc1ccc2[nH]c(C3CCCN3CCc3ccccn3)nc2c1 (centres undefined),61.35
19,Cn1cc(C[C@H]2[C@H](O)CCN2CC2CCOCC2)cn1.O=C(O)C(F)(F)F,6.354
20,CN1C(=O)CC(c2ccccc2)C12CCN(CCO)CC2.O=C(O)C(F)(F)F (centres undefined),13.27
21,COC(=O)C(NC(=O)c1ccc(N(C)C)nc1)c1ccccc1 (centres undefined),22
22,CCCn1ncc(-c2ccnc(N[C@@H]3C[C@@H]4CC[C@H]3C4)n2)c1C,50.09
23,I.c1ccc(Sc2ccc3c(c2)OCO3)c(CNC2=NCCN2)c1,5.756
24,CC(C)n1c(=O)nc2n1C(=O)N(c1ccc(Cl)cc1)C2,4.407

row,Structure (SMILES),Percent Effect [%]
1,CN(C)C(=O)N1CCC2(CC1)CN(Cc1ccccn1)C(=O)CO2.O=C(O)C(F)(F)F,-0.5573
2,Cc1noc(NC(=O)c2ccc(Br)o2)n1,-6.271
3,COCC(=O)N1CCN(Cn2nc(C)c(Br)c2C)CC1,-1.426
4,Cc1cccc(CN2CCC3(CC2)NC(=O)CC3c2ccccc2)n1.O=C(O)C(F)(F)F (centres undefined),-4.61
5,Cc1cc(N2CCC(CO)(CC3CCCCO3)CC2)c2ccccc2n1 (centres undefined),-3.721
6,CC(=O)N1CCC2(CCCN2Cc2cnn(C)c2)CC1.O=C(O)C(F)(F)F,-13.44
7,Cc1cccc(CN2CCCn3c(nnc3Cn3cccn3)C2)n1.O=C(O)C(F)(F)F,-30.89
8,CC(C)N1CCCCC1c1nc(N(C)C)ncc1I.Cl (centres undefined),-21.57
9,CCOCc1cccc(S(=O)(=O)Nc2ncc(C)s2)c1,52.82
10,COc1ccccc1Cc1cncc(N2CC(C(=O)O)C2)n1.Cl,2.257
11,CC(C)CS(=O)(=O)N1C[C@H]2C[C@H](C(=O)N3CCCC3)[C@@H](C1)O2,18.86
12,Cc1cc(C)n(CC2CCCN2CCCS(C)(=O)=O)n1 (centres undefined),7.273
13,CCn1nc(C)cc1C(=O)N1C[C@H]2CCC[C@@]2(COc2ccccn2)C1.O=C(O)C(F)(F)F,-22.73
14,CC(C)c1cc(NCC(O)c2ccccn2)n2nccc2n1 (centres undefined),105.1
15,O=C(CC1CN(Cc2ccccc2)CCO1)NCCN1CCOCC1 (centres undefined),-41.8
16,CN1CCCCC1c1ncc2c(n1)CCN(CCCc1ccccc1)C2 (centres undefined),101.2
17,Cc1noc(C)c1CN1C(=O)[C@H]2CC[C@@H]1CN(Cc1cccnc1N)C2,4.913
18,CC(C)c1cc(NCC(O)c2ccncc2)n2nccc2n1 (centres undefined),0.8571
19,COc1cc(NCC(c2ccccn2)N(C)C)ncn1 (centres undefined),7.48
20,CN1CC(=O)N(c2ccccc2)CC12CCN(CC1CCOCC1)C2.O=C(O)C(F)(F)F.O=C(O)C(F)(F)F (centres undefined),3.802
21,Cc1ccc(-c2cn[nH]c2C2CCCN(c3nccc(N)n3)C2)cc1 (centres undefined),65.07
22,CN(C)[C@@H]1CCN(C(=O)Cc2cccs2)[C@H]1Cc1ccncc1.O=C(O)C(F)(F)F.O=C(O)C(F)(F)F,-5.714
23,Cc1c[nH]c(C(=O)N2C[C@H]3CC[C@@H]2CN(Cc2cscn2)C3)n1,2.551
24,Cc1cc(N2CCOCC2)ccc1NC(C)c1nc(C(C)C)no1 (centres undefined),45.07

row,Structure (SMILES),Percent Effect [%]
1,Cc1cc(=O)[nH]c(-n2nc(C3CC3)cc2N)n1,101
2,CCc1cnc(CN(C)C2CCN(CCc3ccccn3)C2)o1 (centres undefined),105.9
3,Cc1nn(C)cc1CN(C)C(=O)c1ccccn1,-16.12
4,CN1CCc2nc(C3CCCCN3Cc3ccccc3Cl)ncc2C1 (centres undefined),-4.117
5,CC(C)COc1ccccc1C(N)CC(C)C (centres undefined),-26.57
6,CN(C)CCN1CCCC12CCCN(C(=O)c1cccnc1)C2.O=C(O)C(F)(F)F.O=C(O)C(F)(F)F (centres undefined),-7.014
7,c1ccc(O[C@H]2COCCN(Cc3c[nH]c4ccccc34)C2)cc1,78.8
8,CN(C)c1ccc(CN(CCCn2ccnc2)Cc2c[nH]cn2)cc1.O=C(O)CC(O)(CC(=O)O)C(=O)O,16.53
9,COc1ccc(CN2CCc3c(nc(-c4ccccn4)[nH]c3=O)C2)cc1,89.16
10,CCOc1ccc(C(=O)N2CCN(c3nccn3C)CC2)cc1.Cl,-17.36
11,COc1cccnc1-c1ccc(F)c2c1OC(CN)C2 (centres undefined),-14.02
12,Cc1ccc(-c2nc(CNC(C)CCO)[nH]c2-c2ccccn2)cc1 (centres undefined),77
13,COCCN(C/C=C/c1ccccc1)Cc1[nH]cnc1C,-1.061
14,CCOc1cccc2c1OCC(=O)N(c1ccc(N(C)C)cc1)C2,78.25
15,CCN1CC(C)(C)CN(C(=O)CCc2ccccc2)CC1=O,22.76
16,Cl.O=C1CC2(CCNCC2)C(=O)N1Cc1ccc(F)cc1,-13.65
17,Cc1ccc(CN2Cc3ccccc3O[C@]3(CC[C@H](CO)CC3)C2)s1.Cl,-7.456
18,CCn1ccnc1CNCC1CCCN1c1cccnn1 (centres undefined),2.735
19,COCc1nc2cc(NCc3ccc(CO)o3)ccc2o1,-21.34
20,Cl.O=C(O)CC1CN(Cc2ccccc2)CCO1 (centres undefined),70.76
21,Cc1ccnc(NCCSc2nccn2C)n1,9.062
22,CC[C@@H]1N(Cc2nccs2)CCC[C@]12CCC(=O)N2C.O=C(O)C(F)(F)F,-9.457
